Assay [1] concerns the target T1, cGMP-dependent protein kinase 1 (Homo sapiens) (UniProt Q13976).
T1 sequence (whole entry): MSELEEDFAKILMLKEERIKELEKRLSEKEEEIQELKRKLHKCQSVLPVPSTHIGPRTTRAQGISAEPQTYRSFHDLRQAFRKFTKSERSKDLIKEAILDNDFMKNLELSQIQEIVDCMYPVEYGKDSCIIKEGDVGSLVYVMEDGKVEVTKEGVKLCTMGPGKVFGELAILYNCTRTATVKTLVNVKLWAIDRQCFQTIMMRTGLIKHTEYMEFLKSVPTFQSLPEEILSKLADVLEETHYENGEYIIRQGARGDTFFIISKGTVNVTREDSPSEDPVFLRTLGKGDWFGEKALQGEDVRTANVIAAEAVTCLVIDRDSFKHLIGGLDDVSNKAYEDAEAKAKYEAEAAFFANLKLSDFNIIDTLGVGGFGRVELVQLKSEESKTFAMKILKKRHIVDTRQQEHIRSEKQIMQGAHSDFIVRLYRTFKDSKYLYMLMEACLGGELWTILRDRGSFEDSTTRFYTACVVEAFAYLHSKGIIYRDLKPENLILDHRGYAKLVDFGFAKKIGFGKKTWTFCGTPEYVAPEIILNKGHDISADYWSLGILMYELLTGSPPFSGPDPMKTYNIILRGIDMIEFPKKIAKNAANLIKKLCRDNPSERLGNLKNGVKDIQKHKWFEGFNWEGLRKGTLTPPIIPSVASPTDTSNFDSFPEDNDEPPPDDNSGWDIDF
To be noted: at 1 µM.

Assay [2] deals with T1, cGMP-dependent protein kinase 1 (Homo sapiens). Conditions: at 10 µM.
Assay [3] shares this target. To be noted: at 1 µM. The source holds these as a separate data set.
The target is the same in assay [4]. To be noted: at 10 µM. This is another data set of the same source.
In assay [5] the target is T2, MAP kinase-activated protein kinase 5 (Homo sapiens) (UniProt Q8IW41).
T2 sequence (whole entry): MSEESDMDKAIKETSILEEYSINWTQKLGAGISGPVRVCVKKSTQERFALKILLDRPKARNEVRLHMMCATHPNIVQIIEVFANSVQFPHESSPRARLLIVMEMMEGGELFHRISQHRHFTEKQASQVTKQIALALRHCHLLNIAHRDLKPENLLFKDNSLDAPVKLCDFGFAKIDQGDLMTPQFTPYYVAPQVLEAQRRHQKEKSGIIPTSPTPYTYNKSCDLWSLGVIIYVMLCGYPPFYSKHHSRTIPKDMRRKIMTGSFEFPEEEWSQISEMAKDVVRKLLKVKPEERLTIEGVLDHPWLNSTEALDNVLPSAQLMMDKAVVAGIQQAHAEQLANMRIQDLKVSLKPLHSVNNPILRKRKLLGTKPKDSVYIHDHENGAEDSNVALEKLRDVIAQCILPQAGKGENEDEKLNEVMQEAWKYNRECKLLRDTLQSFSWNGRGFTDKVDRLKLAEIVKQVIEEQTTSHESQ
To be noted: at 1 µM.

In assay [6] the target is T2, MAP kinase-activated protein kinase 5 (Homo sapiens). Conditions: at 10 µM.
Assay [7] addresses Serine/threonine-protein kinase N2 (Homo sapiens) (UniProt Q16513). Conditions: at 1 µM.
Assay [8] shares this target. Conditions: at 10 µM.
Assay [9] concerns the target Tyrosine-protein kinase FRK (Homo sapiens) (UniProt P42685). To be noted: at 1 µM.
Assay [10] has the same target. Conditions: at 10 µM.
The target of assay [11] is T3, Phosphorylase b kinase gamma catalytic chain, liver/testis isoform (Homo sapiens) (UniProt P15735).
T3 sequence (whole entry): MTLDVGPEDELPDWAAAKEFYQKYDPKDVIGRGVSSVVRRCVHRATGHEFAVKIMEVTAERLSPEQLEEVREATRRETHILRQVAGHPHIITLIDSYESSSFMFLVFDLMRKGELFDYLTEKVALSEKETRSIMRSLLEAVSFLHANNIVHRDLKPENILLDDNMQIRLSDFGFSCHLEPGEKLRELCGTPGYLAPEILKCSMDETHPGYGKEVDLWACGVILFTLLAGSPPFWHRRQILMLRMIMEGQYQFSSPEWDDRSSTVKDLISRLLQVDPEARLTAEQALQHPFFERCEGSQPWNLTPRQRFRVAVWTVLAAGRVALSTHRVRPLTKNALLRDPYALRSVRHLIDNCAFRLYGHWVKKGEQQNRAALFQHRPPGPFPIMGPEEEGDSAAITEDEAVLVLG
Conditions: at 1 µM.

Assay [12] deals with T3, Phosphorylase b kinase gamma catalytic chain, liver/testis isoform (Homo sapiens). To be noted: at 10 µM.
Assay [13] has as its target Serine/threonine-protein kinase pim-1 (Homo sapiens) (UniProt P11309). To be noted: at 1 µM.
For assay [14] the target is unchanged. Conditions: at 10 µM.
The target of assay [15] is Serine/threonine-protein kinase pim-2 (Homo sapiens) (UniProt Q9P1W9). Conditions: at 1 µM.
Assay [16] shares this target. Conditions: at 10 µM.
In assay [17] the target is Serine/threonine-protein kinase pim-3 (Homo sapiens) (UniProt Q86V86). To be noted: at 1 µM.
The target is the same in assay [18]. To be noted: at 10 µM.
Assay [19] has as its target Serine/threonine-protein kinase PLK1 (Homo sapiens) (UniProt P53350). To be noted: at 1 µM.
The target is the same in assay [20]. To be noted: at 10 µM.

Sequence of Serine/threonine-protein kinase pim-1 (Homo sapiens) (P11309 whole entry, looked up): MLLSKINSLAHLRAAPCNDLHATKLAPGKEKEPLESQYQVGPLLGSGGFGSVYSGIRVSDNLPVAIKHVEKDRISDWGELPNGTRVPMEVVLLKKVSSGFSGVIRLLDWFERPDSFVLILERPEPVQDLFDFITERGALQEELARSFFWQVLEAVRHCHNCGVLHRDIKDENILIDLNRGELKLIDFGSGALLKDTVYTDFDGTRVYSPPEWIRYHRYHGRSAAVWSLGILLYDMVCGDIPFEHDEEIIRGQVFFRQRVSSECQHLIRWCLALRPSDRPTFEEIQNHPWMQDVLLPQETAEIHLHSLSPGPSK
Sequence of Tyrosine-protein kinase FRK (Homo sapiens) (P42685 whole entry): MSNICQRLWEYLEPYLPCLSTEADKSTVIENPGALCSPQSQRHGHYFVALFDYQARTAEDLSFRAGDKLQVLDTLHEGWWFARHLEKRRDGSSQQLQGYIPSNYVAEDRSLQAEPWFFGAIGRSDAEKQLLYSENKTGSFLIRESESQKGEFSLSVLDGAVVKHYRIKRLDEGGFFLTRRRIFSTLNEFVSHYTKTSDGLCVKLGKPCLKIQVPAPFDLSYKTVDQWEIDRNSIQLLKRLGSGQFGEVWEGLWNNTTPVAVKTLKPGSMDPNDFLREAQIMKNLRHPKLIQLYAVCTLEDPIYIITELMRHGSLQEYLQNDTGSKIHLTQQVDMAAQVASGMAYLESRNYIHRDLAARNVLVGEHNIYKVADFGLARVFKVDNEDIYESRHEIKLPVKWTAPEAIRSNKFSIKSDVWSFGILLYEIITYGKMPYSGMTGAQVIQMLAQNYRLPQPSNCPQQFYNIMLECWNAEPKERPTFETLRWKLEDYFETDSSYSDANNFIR
Sequence of Serine/threonine-protein kinase PLK1 (Homo sapiens) (P53350 whole entry): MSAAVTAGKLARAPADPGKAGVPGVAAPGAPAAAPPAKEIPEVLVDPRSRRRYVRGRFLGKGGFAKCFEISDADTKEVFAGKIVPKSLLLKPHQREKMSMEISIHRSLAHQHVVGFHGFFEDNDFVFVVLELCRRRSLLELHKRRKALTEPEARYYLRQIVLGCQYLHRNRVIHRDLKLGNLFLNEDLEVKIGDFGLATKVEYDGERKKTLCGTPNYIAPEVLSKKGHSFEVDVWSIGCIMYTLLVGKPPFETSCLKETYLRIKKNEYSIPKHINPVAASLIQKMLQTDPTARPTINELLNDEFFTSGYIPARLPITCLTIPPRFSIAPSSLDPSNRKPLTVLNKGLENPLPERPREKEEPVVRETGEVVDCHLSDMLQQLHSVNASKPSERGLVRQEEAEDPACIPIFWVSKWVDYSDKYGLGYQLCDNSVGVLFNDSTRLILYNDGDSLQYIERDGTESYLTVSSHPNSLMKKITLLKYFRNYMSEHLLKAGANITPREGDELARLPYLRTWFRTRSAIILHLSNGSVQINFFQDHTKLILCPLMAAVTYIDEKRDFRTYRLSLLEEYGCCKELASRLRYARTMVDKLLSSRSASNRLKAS
Sequence of Serine/threonine-protein kinase N2 (Homo sapiens) (Q16513 whole entry, looked up): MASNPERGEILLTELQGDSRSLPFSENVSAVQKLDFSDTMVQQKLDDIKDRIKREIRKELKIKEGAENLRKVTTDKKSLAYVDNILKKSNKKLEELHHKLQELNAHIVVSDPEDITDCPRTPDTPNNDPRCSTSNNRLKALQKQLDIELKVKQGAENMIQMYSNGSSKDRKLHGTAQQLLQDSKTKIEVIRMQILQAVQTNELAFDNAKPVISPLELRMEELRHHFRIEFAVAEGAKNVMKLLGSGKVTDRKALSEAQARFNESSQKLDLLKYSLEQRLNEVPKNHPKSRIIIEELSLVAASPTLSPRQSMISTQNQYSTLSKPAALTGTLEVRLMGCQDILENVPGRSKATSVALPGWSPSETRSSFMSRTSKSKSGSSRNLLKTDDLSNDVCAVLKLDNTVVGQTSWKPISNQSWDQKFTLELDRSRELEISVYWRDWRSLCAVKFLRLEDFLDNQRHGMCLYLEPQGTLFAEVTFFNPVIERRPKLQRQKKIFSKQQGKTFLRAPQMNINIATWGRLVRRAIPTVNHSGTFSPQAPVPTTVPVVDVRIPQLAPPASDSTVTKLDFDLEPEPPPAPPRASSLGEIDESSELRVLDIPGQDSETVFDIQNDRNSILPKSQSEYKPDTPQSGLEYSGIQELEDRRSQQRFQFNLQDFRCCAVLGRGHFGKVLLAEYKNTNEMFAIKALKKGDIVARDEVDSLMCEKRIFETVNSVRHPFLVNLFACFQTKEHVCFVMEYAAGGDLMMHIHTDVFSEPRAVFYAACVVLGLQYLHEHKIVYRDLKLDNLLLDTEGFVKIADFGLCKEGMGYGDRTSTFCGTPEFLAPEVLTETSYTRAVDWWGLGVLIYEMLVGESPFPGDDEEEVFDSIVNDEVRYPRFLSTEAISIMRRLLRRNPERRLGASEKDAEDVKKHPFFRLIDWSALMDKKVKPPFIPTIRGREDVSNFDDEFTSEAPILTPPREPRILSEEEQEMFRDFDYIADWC
Sequence of Serine/threonine-protein kinase pim-2 (Homo sapiens) (Q9P1W9 whole entry, looked up): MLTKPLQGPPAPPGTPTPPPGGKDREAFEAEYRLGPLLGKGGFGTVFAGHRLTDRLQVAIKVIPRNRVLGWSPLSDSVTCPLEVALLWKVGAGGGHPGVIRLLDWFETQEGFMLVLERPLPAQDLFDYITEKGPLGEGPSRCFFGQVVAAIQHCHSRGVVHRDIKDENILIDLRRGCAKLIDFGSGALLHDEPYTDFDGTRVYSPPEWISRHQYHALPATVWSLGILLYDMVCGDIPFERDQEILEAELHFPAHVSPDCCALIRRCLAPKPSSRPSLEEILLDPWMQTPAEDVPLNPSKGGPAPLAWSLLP

Turning to `Nc1n[nH]c2nnc(-c3c(-c4ccccc4)nn4ccccc34)cc12`, the residual activity in assay [1] came out at 95%; in assay [2], 104%; in assay [3], 92%; in assay [4], 76%; in [5], 104%; in assay [6], 101%. Moreover, the residual activity was 91% in [7]; 76% in assay [8]; 99% in assay [9]; 46% in [10]; 104% in assay [11]; 98% in assay [12]. Moreover, the residual activity in assay [13] came to 98%; in assay [14], 85%; in [15] it was 123%; in assay [16] it was 74%; in assay [17] it was 88%; in [18] it was 83%. In addition, the values for the residual activity in assay [19] and in [20] were 78% and 92%, respectively.

Take `CC(=O)O/N=C1\C(=C2\C(=O)Nc3cc(Br)ccc32)Nc2ccccc21`: the residual activity came out at 101% in assay [1]; 112% in assay [2]; 102% in assay [3]; 76% in assay [4]; 105% in assay [5]; 98% in [7]. Moreover, the residual activity is 79% in assay [8]; 17% in assay [9]; 1% in assay [10]; 92% in [11]; 70% in assay [12]; 92% in assay [13]. For the same compound, the residual activity turned out to be 87% in [14]; 134% in assay [15]; 67% in assay [16]; 84% in [17]; 84% in assay [18]; 79% in assay [19]. Moreover, the residual activity in assay [20] was found to be 76%.

Regarding `O=C1c2ccccc2-[n+]2ccc3c([nH]c4ccccc43)c21`, the residual activity in [1] came to 94%; in [2] it was 116%; in assay [3], 83%; in [4], 75%; in assay [5], 119%; in assay [6] it was 124%. Also, the residual activity was 86% in assay [7]; 92% in assay [8]; 95% in assay [9]; 92% in [10]; 108% in assay [11]; 99% in assay [12]. Further, the residual activity turned out to be 110% in assay [13]; 91% in [14]; 144% in assay [15]; 130% in [16]; 81% in assay [17]; 74% in assay [18]. The residual activity was 75% in assay [19] and 74% in [20].

Take `CNc1cc2c(Nc3cccc(Br)c3)ncnc2cn1`: the residual activity is 112% in assay [1]; 108% in [2]; 75% in assay [3]; 62% in assay [4]; 89% in assay [5]; 94% in assay [6]. Moreover, the residual activity in [7] is 84%; in assay [8] it was 93%; in [9], 92%; in [10], 37%; in assay [11] it was 104%; in [12], 107%. Besides, the residual activity worked out at 64% in assay [13]; 42% in assay [14]; 86% in assay [15]; 88% in [16]; 96% in assay [17]; 81% in assay [18]. Besides, the residual activity in assay [19] amounted to 99%; in assay [20], 94%.

As for `O=C1Nc2ccc(Br)cc2/C1=C\c1cc2c([nH]1)CCCC2`, the residual activity was determined as 100% in assay [1]; 99% in assay [2]; 105% in [3]; 97% in assay [4]; 82% in [5]; 99% in assay [6]. Besides, the residual activity in assay [8] stood at 112%; in [9] it was 102%; in assay [10] it was 103%; in [11] it was 77%; in assay [12], 78%; in assay [14], 105%. For the same compound, the residual activity worked out at 129% in assay [15]; 106% in [16]; 105% in assay [17]; 112% in assay [18]; 82% in assay [19]; 80% in [20].

For `c1ccc(-c2n[nH]cc2-c2ccnc3ccccc23)nc1`, the residual activity in [5] turned out to be 73%; in assay [6] it was 90%; in assay [7], 89%; in [8], 103%; in [9] it was 84%; in assay [10], 25%. In addition, the residual activity stood at 95% in assay [11]; 102% in [12]; 96% in assay [13]; 85% in assay [14]; 99% in [17]; 100% in assay [18]. Moreover, the residual activity in assay [19] turned out to be 80%; in assay [20] it was 72%.

In the case of `c1ccc2c(-c3ccncc3)c[nH]c2c1`, the residual activity worked out at 76% in assay [1]; 23% in assay [2]; 54% in assay [3]; 12% in assay [4]; 87% in assay [5]; 90% in assay [6]. The residual activity is 30% in [7]; 8% in assay [8]; 88% in [9]; 97% in [10]; 103% in [11]; 86% in assay [12]. In addition, the residual activity turned out to be 97% in assay [13]; 49% in assay [14]; 97% in assay [15]; 91% in assay [17]; 86% in [18]; 86% in assay [19]. For the same compound, the residual activity in [20] stood at 65%.
